Legend:
Assay type in all cases: functional
[1] = test system: Plasmodium falciparum; test: GSK_TCMDC: Inhibition of Plasmodium falciparum 3D7 in whole red blood cells, using parasite LDH activity as an index of growth. Test compounds present at 2uM
[2] = test system: Plasmodium falciparum; test: GSK_TCMDC: Inhibition of Plasmodium falciparum Dd2 in whole red blood cells, using parasite LDH activity as an index of growth. Test compounds present at 2uM
[3] = test system: HepG2; test: GSK_TCMDC: Percent inhibition of human HepG2 cell line. Test compounds present at 10uM.

Compound | Inhibition [1] [%] | Inhibition [2] [%] | Inhibition [3] [%]
Cc1cc(N[C@@H](Cc2ccccc2)C(=O)NCCc2ccccc2)nc(NCCc2cccs2)n1.O=C(O)C(F)(F)F | 99 | 84 | 12
CCc1cccc(-n2c(=O)c3cccnc3n2CC(=O)NCc2ccccc2Cl)c1 | 98 | 19 | 25
CN1C(C)(C)CC(NC(=O)c2ccc(-c3nc4cc(Cl)ccc4[nH]3)cc2)CC1(C)C | 99 | 36 | 23
CC(=O)c1ccc(S(=O)(=O)N2CCC(C(=O)Nc3ccccc3N3CCCC3)CC2)cc1 | 95 | 99 | 0
O=C(N[C@@H](CC1CCCCC1)C(=O)NC1CCCc2ccccc21)c1ccc(O)c(-c2cccc(C(F)(F)F)c2)c1 (some centres not stated) | 100 | 99 | 0
Br.Oc1ccc(CCNCCCCNCCc2ccc(Cl)cc2)cc1O | 94 | 0 | 33
O=C(O)C(F)(F)F.Oc1ccc(CCNc2nc(NCc3ccccc3-c3ccccc3)nc(N3CCCNCC3)n2)cc1 | 95 | 20 | 26
Cc1cccc2nc(-c3cccc(-c4ccc(NC(=O)Nc5ccc(Cl)c(Cl)c5)cc4)c3)[nH]c12 | 100 | 83 | 53
CCOc1cc(Cl)c(C(C)NC(=O)c2ccccc2)cc1OCC (configuration not stated) | 91 | 49 | 0

Reference: ChEMBL document CHEMBL1157539, “Thousands of chemical starting points for antimalarial lead identification” (Nature, 2010)
